For 60 compounds, inhibition results are on record in PubChem BioAssay AID602429 (Sanford-Burnham Center for Chemical Genomics, 2012).

In general, inhibition refers to the drop in the measured response relative to a control, in per cent.

In all, about 360,000 compounds went through this assay and about 1,200 (0.33%) were called active. Cut-off read from the data, not from the text of the source: active = inhibition above about 37%; inactive = the rest. The sample as a whole holds a higher share of actives than the screen did.

For this experiment, the target named is Small ubiquitin-related modifier 1 (Homo sapiens) (UniProt P63165). The experiment in a line: modulators of SUMO1 protein-protein interactions, primary screen, biochemical, uHTS (AID 602429). As to conditions: SUMO1 binding to a labelled peptide, TR-FRET, 1 h; at 20 µM; active compounds read high.
Sequence of Small ubiquitin-related modifier 1 (Homo sapiens) (P63165 whole entry, looked up): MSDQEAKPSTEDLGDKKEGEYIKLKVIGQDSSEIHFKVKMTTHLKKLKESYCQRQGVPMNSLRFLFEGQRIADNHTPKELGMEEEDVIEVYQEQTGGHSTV
In the case of `COc1ccccc1NC(=O)c1cc(Cl)nnc1Cl`, the inhibition is -6.09% (inactive).
Next, `CCN1CCCC1CNC(=O)c1cc2c(=O)n(C)c3ccccc3c2n1C` (stereo not given): 46.4% (active); `CCN(c1ccccc1)S(=O)(=O)c1cccc(C(=O)NCc2ccccc2CN2CCOCC2)c1`: -2.56% (inactive).
On to `Cc1cc(C)c2nc(NC(=O)C3CCCO3)sc2c1` (stereo not given), for which the inhibition was -1.66% (inactive).
Next, `CCC(CC)c1nnc(NC(=O)C2CCN(C(=O)c3ccco3)CC2)s1`: 0.246% (inactive).
As to `O=C(NCc1ccccc1)c1ccc(CNc2c(N3CCCC3)c(=O)c2=O)cc1`, the inhibition is -2.77% (inactive).
As for `COc1ccc(C(=O)NC2(C(F)(F)F)NC(=O)N(CCCc3ccccc3)C2=O)c(OC)c1OC` (stereo not given), the figure is 7.81% (inactive); as for `CCOc1ccc(C(=O)Nc2cccc(SC)c2)cc1`, -1.79% (inactive); as for `O=C(NCc1ccccc1)C(c1ccc(F)cc1)N1CCN(C(=O)C2CCCO2)CC1` (stereo not given), -1.69% (inactive).
As for `CCOc1ccc(N(CC(=O)NCC2CCCO2)S(=O)(=O)c2ccc(C)cc2)cc1` (stereo not given), the figure is 6.75% (inactive); as for `COc1cc(Nc2nc3ccc(Cl)cc3n3cnnc23)cc(OC)c1OC`, -1.84% (inactive).
Next, `Cc1onc(-c2ccccc2)c1C(=O)NNC(=S)NC(=O)c1ccc(F)cc1`: 61.3% (active).
As to `CCOC(=O)c1c(-c2cccc(N)c2)cn2ccccc12`, the inhibition was -5.65% (inactive).
As for `N#C/C(=C/c1cccc([N+](=O)[O-])c1)c1nnc2n1CCCCC2`, the figure is -13.1% (inactive); as for `CCOc1ccc(C(=O)NCC(=O)N2CCN(c3ccc(C(F)(F)F)cn3)CC2)cc1`, -1.81% (inactive).
As for `Cc1noc(C)c1S(=O)(=O)Nc1ccc(C(=O)O)cc1`, the figure is 2.25% (inactive); as for `OCCC1CN(Cc2cnc(-c3ccccc3)s2)CCN1CCc1ccccc1` (stereo not given), -2.45% (inactive); as for `COc1ccc(NC(=O)CN(C)C(=O)c2cc(C3CC3)nn2-c2ccccc2)cc1`, -1.85% (inactive).
As for `O=C(Cn1c(=O)n(Cc2ccco2)c(=O)c2ccccc21)NCC1CCCO1` (stereo not given), the inhibition was 4.85% (inactive).
As for `CC/C=C/C(=O)N1CC2(CC(c3cccc(NC(=O)CC)c3)=NO2)C[C@H]1C(N)=O` (stereo not given in full), the figure is 0.0237% (inactive); as for `C=C(C)C(=O)Nc1cccc(C2=NOC3(C2)C[C@H](C(N)=O)N(C(=O)C(c2ccccc2)c2ccccc2)C3)c1` (stereo not given in full), 61.6% (active); as for `CCCc1nn(C)c2c(=O)[nH]c(-c3cc(S(N)(=O)=O)ccc3OCC)nc12`, 3.1% (inactive).
As for `CCCNC(=O)c1cc(C2CCCN(C(=O)c3ccc4c(c3)CCO4)C2)on1` (stereo not given), the figure is -2.48% (inactive); as for `Cc1ccc(S(=O)(=O)NCCSC(C)(C)C)cc1`, 2.52% (inactive).
Next, `O=C(Nc1cccnc1)c1ccc(Cl)cc1[N+](=O)[O-]`: -24.2% (inactive); `Cc1ccc(NC(=O)Cn2cccc2C2=NC(c3ccccc3)CO2)c(C)c1` (stereo not given): -4.14% (inactive); `CCCn1c(N)c(C(=O)CSc2nnc3n2CCCCC3)c(=O)[nH]c1=O`: 8.44% (inactive).
With `O=C(NCCCN1CCOCC1)c1ccccc1NS(=O)(=O)c1ccc(F)cc1`, the inhibition was 2.97% (inactive).
As for `Cc1c(CCC(=O)O)c(=O)oc2c(C)c(OCc3ccccc3Cl)ccc12`, the figure is 56.6% (active).
Next, `O=C(c1cccs1)N1CCC(c2nc3ccccc3s2)CC1`: -0.383% (inactive); `COc1ccc2c(CC(=O)Nc3nnc(C4CC4)s3)coc2c1`: -1.1% (inactive).
For `O=c1ccc2c(-c3ccccc3S(=O)(=O)O)c3ccc(O)c(O)c3oc-2c1O`, the inhibition was 48.2% (active).
As for `Cn1c(=O)c2cc(S(=O)(=O)NCCC(=O)Nc3ccc(F)cc3F)ccc2n(C)c1=O`, the figure is -1.62% (inactive); as for `CCc1nc2ccc(C(=O)N(C)Cc3ccco3)cn2c1N(C)C(=O)Cc1ccccc1`, 3.29% (inactive); as for `COc1ccccc1CC(NC(C)=O)C(=O)NC1CCN(C(=O)Nc2ccccc2Cl)CC1` (stereo not given), 0.952% (inactive).
Next, `CC1CCCC(NC(=O)CSc2nccn2C)C1C` (stereo not given): -1.19% (inactive).
Next, `CC(C)C(C(=O)NCc1ccco1)N(CC1CCCO1)C(=O)CNS(=O)(=O)c1ccc(F)cc1` (stereo not given): 4.85% (inactive); `COc1ccc2[nH]c(=O)c(-c3noc(-c4ccc(F)cc4)n3)cc2c1`: 64% (active).
Turning to `COc1cc(NC(=O)C2=CC(c3ccco3)=NS(=O)(=O)N2C)cc(OC)c1OC`, the inhibition was -26.3% (inactive).
Next, `CN(C(=O)COC(=O)c1cc(-c2ccco2)nc2ccccc12)C1CCS(=O)(=O)C1` (stereo not given): 105% (active); `O=C(Cn1nnc(-c2ccccc2)n1)N/N=C/c1ccc(-c2ccc(Cl)cc2)o1`: 7.31% (inactive).
Next, `O=C(CN1CCCCCC1)Nc1c(Cl)cc(Cl)cc1Cl`: -1.26% (inactive); `CCN(CC)S(=O)(=O)N1CCC(C(=O)NC(C)CCc2ccccc2)CC1` (stereo not given): -0.482% (inactive); `COCCOC(=O)c1c(C)oc2cc(Br)c(OCC(N)=O)cc12`: -1.35% (inactive).
As for `COc1ccc(Cl)cc1NC(=O)COC(=O)c1ccc(Br)o1`, the figure is 3.41% (inactive); as for `Nc1ccc2[nH]c(=S)sc2c1`, 65% (active).
For the compound `COc1ccc(-c2nnc(SC(C)C(=O)NC3CC3)o2)cc1` (stereo not given), the inhibition is 1.98% (inactive).
As for `Oc1c(Cl)cc(Cl)c(Cl)c1Cc1c(O)c(Cl)cc(Cl)c1Cl`, the figure is 68.6% (active).
`O=C(Nc1cccc(-c2nc3ccccc3[nH]2)c1)c1ccc(C(=O)Nc2cccc(-c3nc4ccccc4[nH]3)c2)cc1`: the inhibition was 56.6% (active).
Turning to `CN(CC(=O)NC1CCN(Cc2ccccc2)CC1)S(=O)(=O)c1ccc(Cl)s1`, the inhibition was 0.847% (inactive).
Next, `O=C(COc1ccc([N+](=O)[O-])cc1Cl)Nc1ccc2[nH]c(=O)[nH]c2c1`: -14.3% (inactive); `CCOc1cccc2c1OC1(CCCCC1)N1N=C(c3cccnc3)CC21` (stereo not given): -1.86% (inactive).
Next, `COc1ccc([N+](=O)[O-])cc1NC(=O)CC1SC(=Nc2cccc(C)c2C)N(/N=C(\C)c2ccc(C)cc2)C1=O` (stereo not given): -1.72% (inactive).
As for `CC1(C)CC(=O)C=C(c2ccc(COC(=O)c3cc(F)cc(F)c3)cc2)C1=O`, the figure is -22.7% (inactive); as for `O=C(Nc1cccc2c1CCCC2)c1ccc(F)cc1`, -0.657% (inactive).
For `COc1ccc(NC(=S)N2CCC(NC(=O)c3cccc(F)c3)CC2)cc1`, the inhibition was 4.71% (inactive).
As for `Cc1cc(C)c(-c2csc(NC(=O)CCCc3nc4ccccc4c(=O)[nH]3)n2)c(C)c1`, the figure is 0.192% (inactive); as for `O=C(CCl)N(Cc1cccc([N+](=O)[O-])c1)c1cccc(Cl)c1`, -8.32% (inactive); as for `CN1C(=O)c2ccccc2C(C(=O)NCCCN2CCCC2)C1c1c[nH]c2ccccc12` (stereo not given), 3% (inactive).
As for `C=C1c2c(Cl)ccc(O)c2C(O)=C2C(=O)[C@]3(O)C(O)=C(C(N)=O)C(=O)[C@@H](N(C)C)[C@@H]3[C@@H](O)C12` (stereo not given in full), the inhibition is 62.7% (active).
